This is an account of results in PubChem BioAssay (NCI).

Some test systems named below: NCI-H23 lung; NCI-H226 lung; NCI-H322M lung; HOP-62 NSCLC; NCI-H460 lung; HOP-92 NSCLC; NCI-H522 lung; A549/ATCC NSCLC; COLO 205 colon; DU-145 prostate; K-562 leukemia; MALME-3M melanoma; MDA-MB-231 breast; SF-268 CNS; SF-295 CNS; SF-539 CNS; UACC-257 melanoma; M14 melanoma; 786-0 renal; RXF 393 renal.
Assay in all cases: NCI-60 one-dose screen, 48 h (100 = growth as untreated, 0 = no growth, -100 = all killed)
Holding throughout (settings): 10 µM unless noted

Compounds without any hit were thinned out: in the full panel of roughly 83,000, 20% have a hit.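 Cells were grown in 96-well plates and exposed to the test compound at a single concentration for 48 hours; results are reported as percent growth, with values below 10 considered active.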 Values without a mark were called inactive. Calls of active or inactive are those of the source.

On to `O=C1c2ccccc2C(=O)c2c(NCCN=Cc3c(O)ccc4ccccc34)cccc21`, for which the growth was 92.9% with NCI-H23 lung; 91.7% with NCI-H226 lung; 91.4% in the assay with NCI-H322M lung; 47% with HOP-62 NSCLC; 88.7% with NCI-H460 lung; 37.9% in the assay on HOP-92 NSCLC. In addition, the growth with NCI-H522 lung is 84.7%; with A549/ATCC NSCLC it was 19.9%; in the assay with COLO 205 colon, 85.3%; in the assay with DU-145 prostate, 51.7%; in the assay on K-562 leukemia it was 77.7%; with MALME-3M melanoma it was 113%. Besides, the growth in the assay on MDA-MB-231 breast was 84.4%; in the assay with SF-268 CNS, 82.3%; in the assay with SF-295 CNS, 65.1%; in the assay with SF-539 CNS it was 91.4%; with UACC-257 melanoma it was -5.35% (active); in the assay with M14 melanoma, 65.8%.

As for `O=C(COc1ccc(Cl)cc1Cl)N1N=C(c2ccc(Cl)cc2Cl)CC1(O)c1cc(F)c(Cl)cc1Cl` (stereo not given), the growth in the assay with NCI-H23 lung is 98.7%; with NCI-H322M lung, 110%; in the assay with HOP-62 NSCLC it was 105%; with NCI-H460 lung, 107%; in the assay on HOP-92 NSCLC, 84.5%; in the assay on NCI-H522 lung, 95%. In addition, the growth in the assay with A549/ATCC NSCLC is 107%; in the assay with 786-0 renal, 101%; in the assay with COLO 205 colon, 95.4%; in the assay with DU-145 prostate it was 123%; with K-562 leukemia it was 64.4%; with MALME-3M melanoma, 129%. Besides, the growth with MDA-MB-231 breast is 136%; in the assay on RXF 393 renal, 134%; in the assay on SF-268 CNS it was 103%; in the assay on SF-295 CNS, 117%; in the assay with SF-539 CNS, 112%; in the assay with UACC-257 melanoma, 99%.

As for `O=C1c2ccccc2OC=C(c2ccccc2)N1CCCCNc1ccc(F)cc1`, the growth was 90.1% with NCI-H23 lung; 87.5% in the assay on NCI-H226 lung; 90.3% with NCI-H322M lung; 85.1% in the assay with HOP-62 NSCLC; 21.8% with HOP-92 NSCLC; 69.5% in the assay with NCI-H522 lung. Moreover, the growth is 68.9% in the assay on A549/ATCC NSCLC; 68.2% in the assay with 786-0 renal; 67.6% in the assay on COLO 205 colon; 98.9% in the assay with DU-145 prostate; 68.1% in the assay on K-562 leukemia; 82.3% with MALME-3M melanoma. Also, the growth in the assay with MDA-MB-231 breast is 74.9%; in the assay on RXF 393 renal, 97.9%; in the assay with SF-268 CNS it was 78.3%; with SF-295 CNS, 86%; with SF-539 CNS, 100%; in the assay on UACC-257 melanoma it was 83.6%. Besides, the growth in the assay on M14 melanoma is 76.7%.

Regarding `O=C(Nc1cccc(-n2ccc3c(NC(=O)c4ccccc4)nccc32)c1)Nc1cc(C(F)(F)F)cc(C(F)(F)F)c1`, the growth in the assay with NCI-H23 lung is 3.76% (active); in the assay on NCI-H226 lung, 26.3%; with NCI-H322M lung, 46%; in the assay on HOP-62 NSCLC, 35.6%; in the assay with HOP-92 NSCLC, -13% (active); in the assay with NCI-H522 lung it was -46.5% (active). The growth in the assay on A549/ATCC NSCLC was 7.57% (active); with 786-0 renal, 13.4%; in the assay with COLO 205 colon, -36.3% (active); with DU-145 prostate, 1.14% (active); in the assay on K-562 leukemia, 4.23% (active); in the assay with MALME-3M melanoma, 26.2%. The growth with MDA-MB-231 breast was -10.5% (active); in the assay on RXF 393 renal, -19.4% (active); in the assay on SF-268 CNS it was 22.1%; in the assay with SF-295 CNS, -19.2% (active); with SF-539 CNS it was -19.3% (active); in the assay on UACC-257 melanoma, 25.2%. Also, the growth with M14 melanoma is -43.8% (active).

`COc1cc(NC(C)CCCN2C(=O)c3ccccc3C2=O)c2nc(C)ccc2c1OC` (stereo not given): the growth in the assay with NCI-H23 lung is 87.9%; in the assay with NCI-H226 lung, 96.4%; in the assay with NCI-H322M lung, 76.2%; in the assay with HOP-62 NSCLC it was 95.1%; in the assay with HOP-92 NSCLC it was 53.5%; with NCI-H522 lung, 82%. For the same molecule, the growth in the assay with A549/ATCC NSCLC was 94.8%; in the assay with 786-0 renal, 97.5%; in the assay with DU-145 prostate, 103%; with K-562 leukemia, 66.5%; with MALME-3M melanoma it was 104%; in the assay with MDA-MB-231 breast it was 78.3%. Also, the growth is 96.4% in the assay with RXF 393 renal; 104% with SF-268 CNS; 93.5% in the assay on SF-295 CNS; 99.4% in the assay on SF-539 CNS; 102% in the assay with UACC-257 melanoma; 99.9% with M14 melanoma.

Turning to `NCC(=O)NS(=O)(=O)OC[C@H]1O[C@@H](n2cnc3c(N)ncnc32)[C@H](O)[C@@H]1O`, the growth in the assay on NCI-H23 lung is 5.7% (active); in the assay on NCI-H226 lung, -54.6% (active); in the assay on NCI-H322M lung, -1.74% (active); in the assay with HOP-62 NSCLC, -32.1% (active); in the assay with HOP-92 NSCLC, 17.3%; in the assay with NCI-H522 lung, -51.6% (active). Besides, the growth in the assay with A549/ATCC NSCLC was 9.7% (active); with 786-0 renal, -7.02% (active); with COLO 205 colon, 48.5%; in the assay with DU-145 prostate, -31.7% (active); in the assay with K-562 leukemia it was 7.38% (active); with MALME-3M melanoma, -2.82% (active). The growth in the assay on MDA-MB-231 breast was 2.61% (active); with RXF 393 renal it was -36.6% (active); in the assay on SF-268 CNS it was 3.78% (active); in the assay with SF-295 CNS it was -33.7% (active); in the assay with SF-539 CNS, -9.36% (active); in the assay with UACC-257 melanoma it was 27.4%. In addition, the growth with M14 melanoma was -23.1% (active).

Turning to `CC(=O)O[C@@H]1[C@@H](OC(C)=O)[C@H](OC(C)=O)CO[C@H]1Nc1cccc2ccccc12`, the growth in the assay on NCI-H23 lung was 94.8%; with NCI-H226 lung it was 97.2%; with NCI-H322M lung it was 94.4%; in the assay on HOP-62 NSCLC, 94.1%; with NCI-H460 lung, 98%; in the assay on HOP-92 NSCLC it was 104%. Also, the growth was 68.3% in the assay on NCI-H522 lung; 102% with A549/ATCC NSCLC; 107% in the assay on 786-0 renal; 100% in the assay on DU-145 prostate; 86.9% in the assay with MALME-3M melanoma; 89% in the assay with MDA-MB-231 breast. For the same molecule, the growth with RXF 393 renal was 105%; in the assay on SF-268 CNS, 83.1%; with SF-295 CNS, 94.5%; with SF-539 CNS, 90.2%; in the assay with UACC-257 melanoma it was 103%; in the assay with M14 melanoma it was 99.6%.

With `O=S(=O)(O)c1ccc(F)cc1`, the growth with NCI-H23 lung was 96.1%; with NCI-H322M lung, 97.3%; with HOP-62 NSCLC it was 92.6%; in the assay on NCI-H460 lung, 111%; in the assay on HOP-92 NSCLC it was 116%; with NCI-H522 lung, 82.8%. The growth in the assay with A549/ATCC NSCLC was 101%; in the assay with 786-0 renal it was 103%; in the assay on COLO 205 colon, 114%; in the assay with DU-145 prostate, 103%; with K-562 leukemia, 85%; with MALME-3M melanoma it was 90.7%. Also, the growth in the assay on MDA-MB-231 breast is 112%; in the assay on RXF 393 renal, 116%; in the assay with SF-268 CNS, 93.2%; in the assay with SF-295 CNS, 96.1%; with SF-539 CNS, 102%; with UACC-257 melanoma it was 111%.

Take `O=C1C(SCCO)=C(SCCO)C(=O)N1c1ccc(-c2ccccc2)cc1`: the growth with NCI-H23 lung was 88.9%; in the assay on NCI-H226 lung it was 74.9%; in the assay with NCI-H322M lung, 124%; in the assay on HOP-62 NSCLC, 91.5%; with HOP-92 NSCLC, 39.9%; in the assay on NCI-H522 lung, -61.3% (active). In addition, the growth is 105% with A549/ATCC NSCLC; 82.3% in the assay on 786-0 renal; -56.5% (active) in the assay with COLO 205 colon; 27.1% in the assay with DU-145 prostate; -0.074% (active) in the assay with K-562 leukemia; -44.5% (active) in the assay on MALME-3M melanoma. Also, the growth with MDA-MB-231 breast was 95%; with SF-268 CNS it was 41.1%; in the assay on SF-295 CNS, 103%; in the assay with SF-539 CNS, 104%; in the assay with UACC-257 melanoma, -5.64% (active); with M14 melanoma, 85.7%.
